Assay results as given in PubChem BioAssay (Tox21).
Where “and” joins values, the source holds several entries; their conditions need not be identical. Equal values may be shown once. Inconclusive results are not listed. Where a call stands in place of a potency, no number is given. Some compounds were tested as several samples or in several runs, with calls that do not always agree. Calls of active or inactive are those of the source. Unless noted, the call rests on the fitted dose curve; in most records, active means well fitted curve in the direction sought with a large enough effect in the repeat runs; inconclusive means weak or mixed curves; inactive means no such curve, though single readings can be large; an effect the other way counts as inactive or inconclusive.

Experiments:
[1] = qHTS assay for small molecules that induce genotoxicity in human embryonic kidney cells expressing luciferase-tagged ATAD5 (AID 651632); further: nearly all actives have a fitted effect of over 15% in size
Procedure, shortened: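 Cells were seeded at 2,000 per well, dosed with compound, and incubated 16 hr at 37C in 5% CO2. Luciferase activity was then quantified after a 30 min room-temperature incubation with Amplite.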

[2] = qHTS assay for small molecule agonists of the p53 signaling pathway - cell viability (AID 651633; calls by dose curve;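 further: p53RE-bla HCT reporter cells with a stable beta-lactamase p53 reporter; series mostly up to about 83 µM; nearly all actives have a fitted effect of over 30% in size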)
Procedure, shortened: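 Viability counter-read: CellTiter-Glo luminescence (30 min, room temperature) in the same p53RE-bla plates. These plates had been exposed to compounds for 16 h at 37 C.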

[3] = qHTS assay for small molecules that induce genotoxicity in human embryonic kidney cells expressing luciferase-tagged ATAD5 - cell viability (AID 651634; calls by dose curve; further: nearly all actives have a fitted effect of over 25% in size)
Procedure, shortened: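 Cells (HEK293T, luciferase-tagged ATAD5) are seeded at 2,000 per well, dosed with compound or DMSO vehicle, and incubated 15.5 hr at 37C and 5% CO2. CellTiter-Fluor is added for 30 min before fluorescence is measured.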

[4] = qHTS assay for small molecule disruptors of the mitochondrial membrane potential - cell viability (AID 720634; calls by dose curve; further: nearly all actives have a fitted effect of over 20% in size; further: potency means the concentration at half of the fitted maximal effect)
Procedure, shortened: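 Cytotoxicity was measured by ATP quantitation in HepG2 wells that had first been treated with compound for 1 hr and stained with m-MPI dye; CellTiter-Glo incubation was 30 min at room temperature.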

[5] = qHTS assay to test for compound auto fluorescence at 590 nm (red) in HepG2 cells (AID 720674)
Procedure, shortened: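 1 hr compound incubation on HepG2 cells, 37 C, 5% CO2; plate read ex 540 nm / em 590 nm; intensities reported as Rose Bengal sodium equivalents.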

[6] = qHTS assay to test for compound auto fluorescence at 535 nm (green) in HepG2 cells (AID 720675)
[7] = qHTS assay to test for compound auto fluorescence at 460 nm (blue) in HEK293 cells (AID 720678)
Procedure, shortened: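 HEK293, 2,000 cells/well, 10% dialyzed FBS; attach 4-5 hr 37C; pin compound or DMSO; o/n 37C/5% CO2; fluorescence 405/460 nm; triamterene-equivalent units.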

[8] = qHTS assay to test for compound auto fluorescence at 590 nm (red) in HEK293 cells (AID 720679)
Procedure, shortened: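 Intensity at 540nm excitation and 590nm emission is reported as Rose Bengal sodium-equivalent autofluorescence. Measurements followed overnight exposure (37C, 5% CO2) of HEK293 cells, 2,000 per well, to 23 nL compound.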

[9] = qHTS assay to test for compound auto fluorescence at 535 nm (green) in HEK293 cells (AID 720680)
[10] = qHTS assay to test for compound auto fluorescence at 460 nm (blue) in HEK293 cell free culture (AID 720681)
Procedure, shortened: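 Blue fluorescence (Ex 405/Em 460 nm, triamterene-equivalent) was read immediately after pin transfer of compound or DMSO into medium (DMEM, 10% FBS) without cells.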

[11] = qHTS assay to test for compound auto fluorescence at 535 nm (green) in HEK293 cell free culture (AID 720682)
Procedure, shortened: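 Fluorescein serves as the green reference fluorophore; each compound's intrinsic emission at 535 nm (excitation 485 nm) is reported as an equivalent amount of that dye, measured in serum-containing DMEM without cells.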

[12] = qHTS assay to test for compound auto fluorescence at 590 nm (red) in HEK293 cell free culture (AID 720683)
Procedure, shortened: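 Red-channel autofluorescence of compounds in culture medium (DMEM, 10% FBS), no cells, measured at 540/590 nm. Rose Bengal sodium is the reference fluorophore for equivalence.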

[13] = qHTS assay to test for compound auto fluorescence at 590 nm (red) in HepG2 cell free culture (AID 720684)
Procedure, shortened: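 No cells present: MEM + 10% FBS only. Compound pinned in, red label read (540/590 nm). Activity = fluorescence equivalent to Rose Bengal sodium.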

[14] = qHTS assay to test for compound auto fluorescence at 460 nm (blue) in HepG2 cell free culture (AID 720685)
Procedure, shortened: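 Cell-free plates of MEM plus 10% FBS received 23 nL compound or DMSO vehicle; blue-channel (405/460 nm) intensity scored against triamterene as reference fluorophore.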

[15] = qHTS assay to test for compound auto fluorescence at 535 nm (green) in HepG2 cell free culture (AID 720686)
[16] = qHTS assay to test for compound auto fluorescence at 460 nm (blue) in HepG2 cells (AID 720687)
Procedure, shortened: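 Blue-channel autofluorescence (Ex/Em 405/460 nm, triamterene-equivalent) was measured after 1 hr compound exposure at 37 C, 5% CO2. Cells were HepG2, plated overnight at 37 C in MEM plus 10% FBS.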

[17] = target: Glucocorticoid receptor (Homo sapiens) (UniProt P04150); assay: qHTS assay to identify small molecule agonists of the glucocorticoid receptor (GR) signaling pathway (AID 720691; active means well fitted activation curve with a large enough effect in the signal ratio in the repeat runs, not every such curve was filed as active; the % refers to the signal ratio)
Procedure, shortened: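 Steps: seed GR-bla HeLa cells, incubate 4 h at 37 C/5% CO2; pin-transfer DMSO-dissolved compounds; incubate 18 h at 37 C; add LiveBLAzer B/G FRET substrate; after 2 h at room temperature, measure fluorescence.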

[18] = target: Glucocorticoid receptor (Homo sapiens) (UniProt P04150); assay: qHTS assay to identify small molecule antagonists of the glucocorticoid receptor (GR) signaling pathway (AID 720692; active means well fitted inhibition curve with a large enough effect in the signal ratio in the repeat runs, not every such curve was filed as active; the % refers to the signal ratio)
Procedure, shortened: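 Antagonism was scored as loss of dexamethasone-driven (5 nM final) reporter signal in HeLa cells bearing a glucocorticoid response element–beta-lactamase construct, after 18 h compound exposure at 37 C and 2 h FRET substrate loading.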

[19] = qHTS assay for small molecule agonists of the p53 signaling pathway (AID 651631; calls by dose curve; further: nearly all actives have a fitted effect of over 15% in size; further: potency means the concentration at half of the fitted maximal effect)
Procedure, shortened: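 Read-out is beta-lactamase FRET fluorescence measured 2 h after substrate addition at room temperature, in HCT-116 cells with a p53 response element-driven reporter exposed to compounds for 16 h at 37 °C.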

Sequence of Glucocorticoid receptor (Homo sapiens) (P04150 whole entry, looked up): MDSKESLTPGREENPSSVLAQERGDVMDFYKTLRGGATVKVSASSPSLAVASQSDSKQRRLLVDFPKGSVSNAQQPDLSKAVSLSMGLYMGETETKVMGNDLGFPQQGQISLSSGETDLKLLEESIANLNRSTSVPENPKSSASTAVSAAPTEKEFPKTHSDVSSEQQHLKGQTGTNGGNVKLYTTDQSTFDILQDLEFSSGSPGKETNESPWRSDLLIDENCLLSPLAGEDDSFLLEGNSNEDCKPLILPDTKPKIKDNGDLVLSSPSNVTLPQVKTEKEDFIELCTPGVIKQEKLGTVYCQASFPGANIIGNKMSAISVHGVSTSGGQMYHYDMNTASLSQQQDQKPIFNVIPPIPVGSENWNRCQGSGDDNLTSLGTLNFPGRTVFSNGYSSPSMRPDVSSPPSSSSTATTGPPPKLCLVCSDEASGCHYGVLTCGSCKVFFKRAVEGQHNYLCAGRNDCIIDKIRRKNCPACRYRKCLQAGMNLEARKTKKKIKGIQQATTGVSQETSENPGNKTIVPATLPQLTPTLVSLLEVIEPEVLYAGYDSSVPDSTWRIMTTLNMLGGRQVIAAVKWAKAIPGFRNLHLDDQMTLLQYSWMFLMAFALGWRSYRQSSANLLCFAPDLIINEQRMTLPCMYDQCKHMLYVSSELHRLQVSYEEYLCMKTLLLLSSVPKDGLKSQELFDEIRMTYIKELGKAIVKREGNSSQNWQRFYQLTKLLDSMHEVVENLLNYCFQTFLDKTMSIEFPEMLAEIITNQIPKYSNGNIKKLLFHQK

Structure (SMILES): CCC1(c2cccc(O)c2)CCCCN(C)C1 (stereo not given)
- outcome [1]: inactive
- Potency [2]: inactive
- Potency [3]: inactive
- Potency [4]: inactive
- fluorescence, relative to Rose Bengal [5]: 0.128% [at 18.6 µM] (inactive)
- fluorescence, % of fluorescein control [6]: 0.0413% [at 18.6 µM] (inactive)
- fluorescence, % of triamterene [7]: 0.018% [at 18.6 µM] (inactive)
- fluorescence, % of fluorescent control [8]: 0.162% [at 18.6 µM] (inactive)
- fluorescence, % of fluorescein [9]: -0.0115% [at 18.6 µM] (inactive)
- fluorescence, % of fluorescent control [10]: 0.0294% [at 18.6 µM] (inactive)
- activity change [11]: 0.0131% [at 18.6 µM] (inactive)
- fluorescence, % of fluorescent control [12]: 0.0544% [at 18.6 µM] (inactive)
- fluorescence, % of Rose Bengal [13]: 0.0113% [at 18.6 µM] (inactive)
- fluorescence, % of fluorescent control [14]: 0.002% [at 18.6 µM] (inactive)
- fluorescence, % of fluorescein control [15]: -0.0769% [at 18.6 µM] (inactive)
- fluorescence, % of fluorescent control [16]: -0.0146% [at 18.6 µM] (inactive)
- Potency [17]: inactive
- Potency [18]: inactive

Structure (SMILES): C=C1C[C@@H]2[C@H](CC[C@]3(C)C(=O)CC[C@@H]23)[C@@]2(C)C=CC(=O)C=C12
- outcome [1]: inactive
- Potency [2]: inactive
- Potency [3]: inactive
- Potency [4]: inactive
- outcome [5]: inactive
- outcome [6]: inactive
- outcome [7]: inactive
- outcome [8]: inactive
- outcome [9]: inactive
- outcome [10]: inactive
- outcome [11]: inactive
- outcome [12]: inactive
- outcome [13]: inactive
- outcome [14]: inactive
- outcome [15]: inactive
- outcome [16]: inactive

Structure (SMILES): O=[N+]([O-])CCO
- Potency [19]: inactive
- outcome [1]: inactive
- Potency [2]: inactive
- Potency [3]: inactive
- outcome [5]: inactive
- outcome [6]: inactive
- outcome [8]: inactive
- outcome [9]: inactive
- outcome [10]: inactive
- outcome [12]: inactive
- outcome [13]: inactive
- outcome [14]: inactive
- outcome [15]: inactive
- outcome [16]: inactive
- Potency [17]: inactive
- Potency [18]: inactive

Structure (SMILES): O=C(NC(=O)c1c(F)cccc1F)Nc1cc(Cl)c(F)c(Cl)c1F
- outcome [1]: inactive
- Potency [2]: inactive
- Potency [3]: inactive
- Potency [4]: inactive
- outcome [5]: inactive
- outcome [6]: inactive
- outcome [7]: inactive
- outcome [8]: inactive
- outcome [9]: inactive
- outcome [10]: inactive
- outcome [11]: inactive
- outcome [12]: inactive
- outcome [13]: inactive
- outcome [14]: inactive
- outcome [15]: inactive
- outcome [16]: inactive
- Potency [17]: inactive

Structure (SMILES): CCOc1cc(OP(=S)(OC)OC)nc(CC)n1
- Potency [19]: inactive
- outcome [1]: inactive
- Potency [2]: inactive
- Potency [3]: inactive
- outcome [5]: inactive
- outcome [6]: inactive
- outcome [8]: inactive
- outcome [9]: inactive
- outcome [10]: inactive
- outcome [11]: inactive
- outcome [12]: inactive
- outcome [13]: inactive
- outcome [14]: inactive
- outcome [15]: inactive
- outcome [16]: inactive
- Potency [17]: inactive
- Potency [18]: inactive

Structure (SMILES): O=P(O)(O)CN(CP(=O)(O)O)CP(=O)(O)O
- outcome [1]: inactive
- Potency [2]: inactive
- Potency [3]: inactive
- Potency [4]: inactive
- fluorescence, relative to Rose Bengal [5]: -0.158% [at 18.6 µM] (inactive)
- fluorescence, % of fluorescein control [6]: -0.0161% [at 18.6 µM] (inactive)
- fluorescence, % of triamterene [7]: 0.0178% [at 18.6 µM] (inactive)
- fluorescence, % of fluorescent control [8]: 0.149% [at 18.6 µM] (inactive)
- fluorescence, % of fluorescein [9]: -0.175% [at 18.6 µM] (inactive)
- fluorescence, % of fluorescent control [10]: -0.0261% [at 18.6 µM] (inactive)
- activity change [11]: -0.0587% [at 18.6 µM] (inactive)
- fluorescence, % of fluorescent control [12]: 0.0352% [at 18.6 µM] (inactive)
- fluorescence, % of Rose Bengal [13]: -0.0485% [at 18.6 µM] (inactive)
- fluorescence, % of fluorescent control [14]: -0.13% [at 18.6 µM] (inactive)
- fluorescence, % of fluorescein control [15]: 0.0644% [at 18.6 µM] (inactive)
- fluorescence, % of fluorescent control [16]: -0.044% [at 18.6 µM] (inactive)
- Potency [17]: inactive
- Potency [18]: inactive

Structure (SMILES): O=C1C2CC=CCC2C(=O)N1SC(Cl)(Cl)Cl (stereo not given)
- Potency [19]: 5.96 µM (active)
- outcome [1]: inactive
- Potency [2]: inactive
- Potency [4]: 29.8 µM (active) and inactive and 60.1 µM (active)
- outcome [5]: inactive
- outcome [8]: inactive
- outcome [9]: inactive
- outcome [10]: inactive
- outcome [11]: inactive
- outcome [12]: inactive
- outcome [13]: inactive
- outcome [15]: inactive
- outcome [16]: inactive
